Here are results for 9 compounds from PubChem BioAssay.

Assay [1] in a line: resazurin metabolic signal in HepG2 cells – cell-based, resazurin fluorescence, 24 h, PK04 Diversity Set, profiling panel (AID 1172). To be noted: HepG2 viability, higher = more signal. On the technique in general: Alamar Blue is a resazurin reagent that responds to reducing activity.
A short description of assay [2]: budding yeast growth changes without added modifier – OD600, strain BY4716, 24 h, basal condition, primary screen (AID 1173). Conditions: S. cerevisiae BY4716 growth, OD600, 24 h; higher = more signal, called active from +8 up or from −8 down.
Assay [3] in a line: viability profiling in MM1S myeloma cells – cell-based, resazurin fluorescence, basal, 24 h, PK04 Diversity Set, profiling panel (AID 1174). Conditions: higher = more signal, called active from +8 up or from −8 down.
For assay [4], the target named is Dihydroorotate dehydrogenase (quinone), mitochondrial (Plasmodium falciparum (isolate 3D7)) (UniProt Q08210). As to the kind of experiment: inhibition of P. falciparum DHODH – biochemical, C-terminal His tag, absorbance 600 nm, primary screen (AID 1175).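 Also: recombinant parasite enzyme with a five histidine tag at its C terminus.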 To be noted: PfDHODH enzyme, DCIP absorbance 600 nm; higher = more signal, called active from +8 up or from −8 down.

Assay [5] is described as follows: inhibition of PAO1 biofilm formation – strain PAO1, LB-PBS medium, absorbance 600 nm, primary screen (AID 1176). To be noted: P. aeruginosa PAO1 growth/biofilm, A600, 12 h; higher = more signal.
Assay [6] can be described thus: growth modulation of vineyard yeast isolate – strain RM11-1a, OD600, basal, 24 h, primary screen (AID 1177).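 Also: cultures grown under basal conditions with no added stressor.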 Conditions: S. cerevisiae RM11-1a growth, OD600, 24 h; higher = more signal, called active from +8 up or from −8 down.
The nature of assay [7]: growth of efflux-deficient E. coli DRC39 – strain DRC39, OD650, 24 h, E. coli filamentation inducers, primary screen (AID 1178).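 Also: growth measured as culture turbidity by optical density at 650 nm.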 To be noted: E. coli DRC39 acrAB, higher = more signal, called active from +8 up or from −8 down.
Assay [8] in a line: growth of efflux-deficient E. coli DRC39 – strain DRC39, OD650, 48 h, E. coli filamentation inducers, primary screen (AID 1179).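 Also: screen aims at cell division blockers that make cells filament.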 To be noted: E. coli DRC39 delta-acrAB growth, higher = more signal, called active from +8 up or from −8 down.
Assay [9] in a line: viability profiling in RPMI8226 myeloma cells – cell-based, resazurin fluorescence, basal, 24 h, PK04 Diversity Set, profiling panel (AID 1180).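 Also: RPMI8826 multiple myeloma cell line at 5000 cells per well.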 Conditions: higher = more signal.
Assay [10] deals with E3 ubiquitin-protein ligase XIAP (Homo sapiens) (UniProt P98170). Kind of assay: small molecules binding XIAP protein – biophysical, small-molecule microarray, fluorescence 635 nm, primary screen (AID 1181).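 Also: score merges 667 nm emission and signal to noise over triplicate slides.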 Conditions: higher = more signal.
Assay [11] has as its system XIP peptide (Xip251-270) binding. As to the kind of experiment: XIP fragment 251-270 binding compounds – biochemical, small-molecule microarray, fluorescence 635/667 nm, 0.1 µg/mL protein, primary screen (AID 1182). Conditions: fluorescent protein binding, 635 nm, higher = more signal, called active from +8 up or from −8 down.
The next assay relates to XIP peptide (Xip251-270). As to the kind of experiment: compounds binding XIP fragment 251-270 – biochemical, small-molecule microarray, fluorescence 635/667 nm, 0.5 µg/mL protein, primary screen (AID 1183). To be noted: fluorescence 635 nm, higher = more signal.
Assay [12] can be described thus: blood-stage malaria parasite viability loss – strain 3D7, DAPI fluorescence, 100 nL, primary screen (AID 1184).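 Also: parasites grown inside human red blood cells in medium with human serum.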 To be noted: P. falciparum 3D7 growth, 3 d, higher = more signal.
The target of assay [13] is Homeobox protein Hox-A13 (Mus musculus) (UniProt Q62424). Kind of assay: disruptors of Hoxa13 oligonucleotide interaction – biochemical, fluorescence polarization, labeled oligonucleotide, primary screen (AID 1185). To be noted: Hoxa13:DNA binding, 15 min, higher = more signal, called active from +8 up or from −8 down.
Assay [14] in a line: blockers of DNA damage checkpoint Chk1 activation – imaging, HeLa, hydroxyurea, phospho-Chk1 antibody, percent positive cells, primary screen (AID 1186). To be noted: hydroxyurea-induced phospho-Chk1 immunofluorescence imaging, higher = more signal.
Assay [15] can be described thus: blockers of DNA damage checkpoint Chk1 activation – imaging, HeLa, hydroxyurea, phospho-Chk1 nuclear intensity, primary screen (AID 1187). Conditions: hydroxyurea-induced phospho-Chk1 immunofluorescence imaging, higher = more signal.

Active and inactive are the calls of the source. Unless noted, no rule for the calls is given here.

Chain of E3 ubiquitin-protein ligase XIAP (Homo sapiens) (P98170 whole entry, looked up, the tested form may be a part): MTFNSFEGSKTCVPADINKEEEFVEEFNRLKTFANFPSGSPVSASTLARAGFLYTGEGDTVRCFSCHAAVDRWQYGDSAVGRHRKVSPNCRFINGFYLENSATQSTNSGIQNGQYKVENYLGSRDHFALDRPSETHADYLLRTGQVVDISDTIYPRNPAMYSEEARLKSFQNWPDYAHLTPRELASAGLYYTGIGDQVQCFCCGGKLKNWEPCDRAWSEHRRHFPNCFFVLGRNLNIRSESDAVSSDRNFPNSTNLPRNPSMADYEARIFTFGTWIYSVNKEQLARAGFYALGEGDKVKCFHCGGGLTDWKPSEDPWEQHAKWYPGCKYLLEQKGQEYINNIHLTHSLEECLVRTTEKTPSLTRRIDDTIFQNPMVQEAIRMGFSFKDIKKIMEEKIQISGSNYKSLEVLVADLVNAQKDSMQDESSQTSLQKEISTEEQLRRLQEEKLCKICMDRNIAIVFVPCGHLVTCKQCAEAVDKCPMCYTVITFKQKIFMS
Chain of Homeobox protein Hox-A13 (Mus musculus) (Q62424 whole entry, looked up): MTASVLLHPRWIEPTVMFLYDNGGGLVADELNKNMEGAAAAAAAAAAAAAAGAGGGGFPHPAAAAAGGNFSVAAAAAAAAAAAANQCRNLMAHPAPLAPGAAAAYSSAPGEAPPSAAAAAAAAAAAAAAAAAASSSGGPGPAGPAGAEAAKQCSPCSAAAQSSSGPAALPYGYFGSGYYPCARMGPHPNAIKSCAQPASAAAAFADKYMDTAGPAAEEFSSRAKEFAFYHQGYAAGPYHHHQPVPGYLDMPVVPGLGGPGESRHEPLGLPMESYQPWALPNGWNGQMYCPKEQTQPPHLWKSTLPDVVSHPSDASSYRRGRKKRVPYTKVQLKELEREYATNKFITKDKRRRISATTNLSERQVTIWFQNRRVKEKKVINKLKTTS
Chain of Dihydroorotate dehydrogenase (quinone), mitochondrial (Plasmodium falciparum (isolate 3D7)) (Q08210 whole entry, looked up): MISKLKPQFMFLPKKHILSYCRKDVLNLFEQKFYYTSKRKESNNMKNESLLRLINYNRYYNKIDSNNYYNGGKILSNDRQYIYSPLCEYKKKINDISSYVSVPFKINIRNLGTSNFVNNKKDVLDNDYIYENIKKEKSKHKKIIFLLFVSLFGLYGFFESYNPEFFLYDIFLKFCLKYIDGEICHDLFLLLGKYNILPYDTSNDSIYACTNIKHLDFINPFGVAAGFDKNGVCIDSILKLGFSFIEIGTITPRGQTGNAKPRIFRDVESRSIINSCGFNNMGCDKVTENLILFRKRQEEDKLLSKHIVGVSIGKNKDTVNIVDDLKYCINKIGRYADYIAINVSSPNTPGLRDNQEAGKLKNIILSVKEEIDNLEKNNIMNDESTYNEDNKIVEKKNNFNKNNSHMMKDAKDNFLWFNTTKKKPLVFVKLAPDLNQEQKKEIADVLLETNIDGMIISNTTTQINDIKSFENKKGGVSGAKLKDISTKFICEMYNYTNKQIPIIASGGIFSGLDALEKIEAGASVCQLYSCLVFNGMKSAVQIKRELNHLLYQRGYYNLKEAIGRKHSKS

For the compound `CCCC1(C(=O)OC)C=C2C(=C(C)C(=O)C2C)CN1` (centres undefined), the z-score was -1.11 in assay [1]; 1.99 (inactive) in assay [2]; -1.23 (inactive) in assay [3]; 0.343 (inactive) in [5]; 0.338 (inactive) in [6]; -0.715 (inactive) in assay [7]. Further, the z-score in assay [8] was 0.0101 (inactive); in assay [9] it was -1.88; in [12], 0.43; in assay [13], -4.88 (inactive); in assay [14], 0.779 (inactive); in [15] it was 0.909 (inactive). Also, the composite z-score is -1.8 (inactive) in [4], 0.258 in [10], -1.06 (inactive) in assay [11] and -0.527 in the assay on XIP peptide (Xip251-270).
For `CC(C)N1CC=CC23O[C@@H]4C=CCCOC(=O)C4[C@H]2C(=O)N(CCCO)[C@@H]3C1=O` (some centres undefined), the z-score in assay [1] is 1.12; in [2] it was -0.951 (inactive); in assay [3], 0.348 (inactive); in assay [5], -0.276 (inactive); in [6], 0.0977 (inactive); in assay [7] it was -0.463 (inactive). For the same compound, the z-score is 0.32 (inactive) in assay [8]; -0.114 in assay [9]; -2.07 in assay [12]; -4.97 (inactive) in [13]; -0.0561 (inactive) in assay [14]; -0.12 (inactive) in assay [15]. Besides, the composite z-score in [4] is -0.926 (inactive); in assay [10], 0.152; in assay [11], 0.431 (inactive); in the assay with XIP peptide (Xip251-270), 0.598.
As to `CCCCCCCCCC(O)C1C=CC2C(=O)N(c3ccccc3)C(=O)C2N1Nc1cc(OC)c(OC)c(OC)c1` (centres undefined), the z-score in assay [1] was -2.66; in assay [2] it was 0.953 (inactive); in assay [3], -4.42 (inactive); in assay [5], 0.711 (inactive); in assay [6], 0.27 (inactive); in assay [7], -1.57 (inactive). The z-score in [8] was -1.75 (inactive); in assay [9], -4.03; in [12], -0.412; in assay [13], -2.06 (inactive); in assay [14] it was 0.297 (inactive); in assay [15], 0.0284 (inactive). In addition, the composite z-score was -0.474 (inactive) in assay [4], 0.176 in assay [10], -0.26 (inactive) in assay [11] and 0.206 in the assay with XIP peptide (Xip251-270).
In the case of `C=CCOC(=O)[C@@H]1[C@H]2C(=O)O[C@H](c3ccccc3)[C@H](c3ccccc3)N2[C@H](c2ccc(OCCOC(=O)[C@@H]3C[C@@H]4C(=O)N[C@@H](CCCC[N+](C)(C)C)C(=O)N4[C@@H]3c3ccc(O)cc3)cc2)[C@@]12C(=O)Nc1ccc(I)cc12`, the z-score in assay [1] is 0.945; in assay [2], -0.398 (inactive); in [3], -0.596 (inactive); in assay [5] it was 0.379 (inactive); in assay [6], 1.39 (inactive); in assay [7] it was -0.507 (inactive). Besides, the z-score was -0.809 (inactive) in [8]; -0.0426 in assay [9]; -1.11 in assay [12]; 6.56 (inactive) in assay [13]; 0.355 (inactive) in assay [14]; 0.521 (inactive) in assay [15]. Besides, the composite z-score in assay [4] is -2.02 (inactive); in [10] it was -0.124; in [11] it was 0.481 (inactive); with XIP peptide (Xip251-270), 0.808.
Turning to `CC(C)C(CO)N1C(=O)[C@@H]2C3C(=O)OCCC/C=C\[C@H]3OC23C=CCN(c2ccc4ccccc4c2)C(=O)[C@@H]13` (some centres undefined), the z-score in [1] is -0.507; in [2] it was 0.267 (inactive); in assay [3] it was -0.235 (inactive); in assay [5] it was -0.292 (inactive); in assay [6], -0.259 (inactive); in assay [7] it was -0.275 (inactive). Besides, the z-score was -0.24 (inactive) in assay [8]; -0.344 in assay [9]; 0.674 in assay [12]; -6.34 (inactive) in [13]; 0.467 (inactive) in [14]; 0.516 (inactive) in assay [15]. Also, the composite z-score was -0.42 (inactive) in [4], 0.683 in assay [10], 0.0076 (inactive) in assay [11] and 0.0118 in the assay on XIP peptide (Xip251-270).
As for `Cc1ccc(S[C@]2(C(=O)NC(C)C)CC(=O)N(Cc3cc(C(F)(F)F)cc(C(F)(F)F)c3)[C@@H]2c2ccc(CO)cc2)cc1`, the z-score in [1] is -0.489; in assay [2] it was -1.33 (inactive); in assay [3] it was 0.528 (inactive); in [5], 0.31 (inactive); in assay [6], -0.656 (inactive); in [7] it was -0.0813 (inactive). Also, the z-score in assay [8] is -0.229 (inactive); in assay [9] it was 0.483; in [12] it was -0.938; in assay [13] it was -2.62 (inactive); in [14] it was 0.0619 (inactive); in assay [15] it was 0.116 (inactive). The composite z-score is -1.06 (inactive) in assay [4], -0.0125 in assay [10], 0.706 (inactive) in assay [11] and 0.49 with XIP peptide (Xip251-270).
For the compound `COc1cc(OC)c(C(O)C2C=CC3C(=O)N(Cc4ccccc4)C(=O)C3N2n2cnnc2)cc1Br` (centres undefined), the z-score was -0.797 in assay [1]; -8.67 (active) in [2]; -0.982 (inactive) in [3]; -0.169 (inactive) in assay [5]; -3.92 (inactive) in [6]; -0.514 (inactive) in assay [7]. In addition, the z-score in assay [8] was -0.905 (inactive); in [9], -1.21; in assay [12], -0.976; in [13], 0.767 (inactive); in [14], 0.0176 (inactive); in assay [15] it was 0.301 (inactive). Moreover, the composite z-score in assay [4] was -0.552 (inactive); in [10] it was 0.197; in assay [11], 0.236 (inactive); in the assay with XIP peptide (Xip251-270) it was 0.0481.
Turning to `CC[C@@H]1C=C(C(=O)O)[C@H](c2ccccc2)N1S(=O)(=O)c1ccc(C)cc1`, the z-score was -0.791 in assay [1]; 0.34 (inactive) in [2]; -1.17 (inactive) in [3]; 0.16 (inactive) in [5]; -1.02 (inactive) in [6]; -0.666 (inactive) in assay [7]. Besides, the z-score was -0.135 (inactive) in assay [8]; -1.54 in [9]; 1.78 in assay [12]; -3.56 (inactive) in assay [13]; 0.504 (inactive) in [14]; 0.227 (inactive) in assay [15]. In addition, the composite z-score in assay [4] is -0.95 (inactive); in assay [10], -0.0663; in assay [11] it was 0.336 (inactive); in the assay on XIP peptide (Xip251-270), 0.504.
Regarding `Cc1ccc(S[C@]2(C(=O)NCc3ccccc3)CC(=O)N(C3CCCCC3)[C@@H]2c2ccc(CO)cc2I)cc1`, the z-score in [1] was -0.636; in assay [2], -0.799 (inactive); in assay [3], -1.82 (inactive); in assay [5], 0.82 (inactive); in [6], -0.505 (inactive); in assay [7], 0.509 (inactive). Also, the z-score in [8] was 0.323 (inactive); in [9], -2.24; in assay [12] it was -2.17; in assay [13] it was -2.37 (inactive); in assay [14] it was 0.355 (inactive); in [15], 0.557 (inactive). For the same compound, the composite z-score in assay [4] was -0.11 (inactive); in assay [10], -0.0095; in assay [11] it was 0.2 (inactive); in the assay on XIP peptide (Xip251-270), 0.742.
